From PubChem BioAssay AID678 (Vanderbilt High Throughput Screening Facility, 2007)
Hit rate of the full screen: of about 1,700 compounds, about 15 (0.9%) were called active.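 How the source made its calls: active means fluorescence response below the plate's average for near-maximal glutamate wells, less 3 SD of those wells; inactive means the rest.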 A selection follows.

Biological target: Metabotropic glutamate receptor 4 (Homo sapiens) (UniProt Q14833)
Assay: human mGluR4 response to M1 antagonist hits, M1 allosteric modulator project, cell-based, antagonist mode, secondary assay 1 (AID 678);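 further: raw unnormalized fluorescence span taken in the window right after glutamate addition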
Conditions: CHO-mGluR4 calcium flux, Fluo-4 fluorescence, glutamate EC80; at 10 µM; active compounds read low

Fluorescence response (max-min), inactive:
CN(C)[C@@H]1C(=O)C(C(N)=O)=C(O)[C@@]2(O)C(=O)C3=C(O)c4c(O)ccc(Cl)c4[C@@H](O)[C@H]3C[C@@H]12 238
Cc1cccc(N2CCN(Cc3c(C)n(C)n(-c4ccccc4)c3=O)CC2)c1C 223
CCC1(C)Cc2c(sc3nc4n(c(=O)c23)CCCS4)CO1 (centres undefined) 249
O=C(NC1=NCCS1)c1ccc(Cl)s1 158
Cc1nc2ccccc2c2oc(C(=O)NCCCN3CCC(C)CC3)cc12 185
O=S(=O)(CCc1nc2ccccc2o1)c1ccc(Cl)cc1 249
CCOC(=O)C1=C(CC)Nc2ccccc2N=C1NC(=O)c1cccc(S(=O)(=O)N2CCCC2)c1 148
COc1ccc(CCn2c(=N)c(C(=O)NCc3ccco3)cc3c(=O)n4cccc(C)c4nc32)cc1 207
CCC(C(=O)OCCN(CC)CC)c1ccccc1 (centres undefined) 235
O=C(c1ccco1)N1CCN=C1SCc1cccc(Cl)c1 236
O=C1NC(Nc2nc3ccccc3s2)(C(F)(F)F)C(=O)N1C1CCCCC1 (centres undefined) 308
Cn1c(CCN2CCCCCC2)nc2cc(NC(=O)Nc3ccccc3)ccc21 225
CCOC(=O)c1c(-c2ccc(C)cc2C)csc1NC(=O)CSc1nnnn1C 167
CC(C)(C)n1nnnc1C(c1cccs1)N(Cc1cccnc1)CC1CCCO1 (centres undefined) 241
CCn1c(=N)n(CC(=O)c2cccc(OC)c2)c2ccccc21 268
O=C(C(NS(=O)(=O)c1cccc2nsnc12)c1ccccc1)N1CCN(c2ccccn2)CC1 (centres undefined) 228
C=CCn1c(=S)[nH]c2nc3c(cc2c1=O)COC(C)(C)C3 199
Cc1nc2c(-c3ccc(F)cc3)c(C)nn2c(C)c1CCC(=O)N1CCN(c2ccccn2)CC1 245
CN(C)CCOC(=O)C(c1ccccc1)C1(O)CCCC1 (centres undefined) 250
CCCCN(C)C(=O)c1ccc2c(c1)N(CC)C(=O)c1ccccc1S2(=O)=O 258
O=C(NCCCN1CCCCCC1)C1CC(=O)N(C2CCCC2)C1 (centres undefined) 241
CC1CCCC(C)N1CCCNC(=O)c1cc2c(=O)n(C)c3ccccc3c2n1C (centres undefined) 236
CCOc1ccccc1C(=O)NCCCn1ccnc1 200
O=S(=O)(c1ccc(OCC(O)CN2CCN(c3ccccc3Cl)CC2)cc1)N1CCOCC1 (centres undefined) 233
COc1cccc2sc(Nc3nc(C)c(C(C)=O)s3)nc12 200
CCC(C)(NC(=O)c1ccccn1)C(=O)NC1CCCCC1 (centres undefined) 237
COc1cccc(OCCOc2cccc(/C=N/n3cnnc3)c2)c1 210
CCOC(=O)N1CCN(C(=O)C2CCN(c3ncnc4c3sc3cccc(F)c34)CC2)CC1 221
Cc1ccccc1C(OCC(O)CN1CCCCC1CCO)c1ccccc1 (centres undefined) 188
N#CC(C(=O)c1ccc(S(=O)(=O)N2CCCCCC2)cc1)c1nc2ccccc2[nH]1 (centres undefined) 182
COc1ccc(S(=O)(=O)Nc2ccc3c(c2)OCO3)cc1Cl 202
CCOC(=O)C1CCN(Cc2coc3ccc(Cl)cc3c2=O)CC1 219
O=C(Cc1cccs1)N1CCCC(c2nc(-c3ccc(S(=O)(=O)N4CCCC4)cc3)no2)C1 (centres undefined) 213
CCOC(=O)c1[nH]c2ccc(OC)cc2c1NC(=O)CCN1CCN(Cc2ccccc2)CC1 230
CCOC(=O)N1CCN(CC(=O)Nc2cc(C)nn2-c2nc3ccccc3s2)CC1 255
COc1cc(Cl)c(C)cc1NC(=O)CSc1nnc(-c2ccco2)n1CC(C)C 252
CCC(=O)c1ccc(OCC(O)CN2CCN(c3cccc(C(F)(F)F)c3)CC2)cc1 (centres undefined) 252
O=C(NCC(F)(F)F)Nc1nnc(C(F)(F)F)s1 203
CSc1nnc2c(n1)OC(c1ccsc1)N(C(C)=O)c1ccccc1-2 (centres undefined) 247
CN1CCN(CC(=O)Nc2sc3c(c2C#N)CCC(C(C)(C)C)C3)CC1 (centres undefined) 231
Cc1ccc(-c2csc3nnc(SCC(=O)NCc4ccco4)n23)cc1 237
Cc1ccsc1-c1nc(CSCC(=O)NCCN2CCCC2)c(C)o1 246
CC1=Nn2c(nnc2-c2ccccc2)SC1 162
CCCCCOC(=O)NCCOC(=O)Nc1ccc(C(=O)OCC)cc1 170
CCOC(=O)N1CCN(C(=O)C2CCCN(c3ncnc4c3sc3cccc(F)c34)C2)CC1 (centres undefined) 165
c1ccc(-c2cc(-c3nnc4sc(-c5ccccn5)nn34)[nH]n2)cc1 215
CC1(C)Cc2c(sc3nc4n(c(=N)c23)CCCCC4)CO1 203
CCN(CCCCOC(=O)c1ccc(OC)c(OC)c1)C(C)Cc1ccc(OC)cc1 (centres undefined) 254
Cc1ccc(-c2noc(CCC(=O)Nc3ccccc3N3CCN(C)CC3)n2)cc1 218
COC(=O)c1ccc(NC(=O)CN(c2ccc(C)cc2)S(=O)(=O)c2c(C)n[nH]c2C)cc1 174
O=C(c1ccc(S(=O)(=O)N2CCOCC2)cc1)N1CCN(c2ccccc2)CC1 197
COc1ccc(-c2noc(CN(C)S(=O)(=O)c3ccc(C)cc3)n2)cc1 259
COc1ccc(-c2nnn(Cc3nc(N)nc(N4CCCCC4)n3)n2)cc1 348
CC1(C)CN=C(N2CCN(c3ncnc4sc5c(c34)CCCC5)CC2)S1 244
CC12CN(Cc3ccccc3)CC(C)(CN(Cc3ccccc3)C1)C2=NO 253
COCCN(C(=O)CCC(=O)Nc1ccccn1)C(C(=O)NCCC(C)C)c1ccc(OC)cc1 (centres undefined) 243
O=C(CCN1C(=O)COc2ccccc21)NCCCN1CCN(c2ccc(F)cc2)CC1 252
COCCn1c(SCC(=O)Nc2cc(Cl)ccc2OC)nc2c(c1=O)SC(C)C2 (centres undefined) 256
COc1cc(OC)c(C(=O)NC2CC(C)(C)NC(C)(C)C2)cc1OC 184
